SMILES strings stand for the structures. Out of some 400,000 compounds screened, about 2,100 (0.53%) were called active. Another 14% or so got no clear call; they are omitted. How the calls were made is not given here. Many of the other results were omitted from the sample, so actives are more common in it than they were.

Ataxin-2 (Homo sapiens), sequence (Q99700 whole entry): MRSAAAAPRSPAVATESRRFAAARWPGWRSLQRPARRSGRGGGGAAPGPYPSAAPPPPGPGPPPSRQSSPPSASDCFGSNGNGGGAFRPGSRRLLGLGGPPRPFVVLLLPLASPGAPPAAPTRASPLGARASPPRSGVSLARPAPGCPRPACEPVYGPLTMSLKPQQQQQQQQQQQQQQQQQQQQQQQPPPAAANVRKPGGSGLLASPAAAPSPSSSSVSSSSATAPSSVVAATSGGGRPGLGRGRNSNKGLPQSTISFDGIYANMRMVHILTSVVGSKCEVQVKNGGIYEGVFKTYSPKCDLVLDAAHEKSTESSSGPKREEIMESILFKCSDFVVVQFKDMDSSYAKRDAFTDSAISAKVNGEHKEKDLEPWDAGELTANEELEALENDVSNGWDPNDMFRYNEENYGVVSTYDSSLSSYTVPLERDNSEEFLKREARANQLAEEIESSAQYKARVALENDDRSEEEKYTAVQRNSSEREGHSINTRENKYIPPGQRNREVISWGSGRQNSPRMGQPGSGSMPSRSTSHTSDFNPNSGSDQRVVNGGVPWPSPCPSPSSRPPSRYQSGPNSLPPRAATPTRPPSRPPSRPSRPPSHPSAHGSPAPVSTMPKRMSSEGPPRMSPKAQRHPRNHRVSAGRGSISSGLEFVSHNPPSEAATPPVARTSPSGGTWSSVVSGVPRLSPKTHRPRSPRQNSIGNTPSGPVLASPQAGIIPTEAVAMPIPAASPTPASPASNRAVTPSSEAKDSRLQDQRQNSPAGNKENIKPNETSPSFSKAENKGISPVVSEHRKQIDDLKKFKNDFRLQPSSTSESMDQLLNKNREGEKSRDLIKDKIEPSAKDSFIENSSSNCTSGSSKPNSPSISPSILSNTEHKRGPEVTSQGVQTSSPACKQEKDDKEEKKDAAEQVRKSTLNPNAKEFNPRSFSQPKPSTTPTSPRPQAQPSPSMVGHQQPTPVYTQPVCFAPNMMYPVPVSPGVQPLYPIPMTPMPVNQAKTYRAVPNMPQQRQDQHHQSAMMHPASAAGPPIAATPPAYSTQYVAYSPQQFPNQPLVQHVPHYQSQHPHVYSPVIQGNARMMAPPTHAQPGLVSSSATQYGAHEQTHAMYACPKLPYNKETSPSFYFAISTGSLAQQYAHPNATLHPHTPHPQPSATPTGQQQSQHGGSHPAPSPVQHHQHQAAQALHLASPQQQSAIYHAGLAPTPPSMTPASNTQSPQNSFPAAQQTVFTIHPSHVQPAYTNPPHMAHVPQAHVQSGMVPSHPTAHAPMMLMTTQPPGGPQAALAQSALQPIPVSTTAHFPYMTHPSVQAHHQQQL

This test concerns the target Ataxin-2 (Homo sapiens) (UniProt Q99700). Kind of test: qHTS for Inhibitors of ATXN expression. It counts as functional.
Regarding `CCOC(=O)c1c(NC(=O)C2=C(C)N=C(S)NC2c2ccc(C)cc2)sc(C)c1C` (stereo not drawn), the Potency entry is “inactive”.

`COCCCn1c(=N)c(C(=O)NC2CCCCC2)cc2c(=O)n3cc(C)ccc3nc21`: the Potency entry was “inactive”.

With `CCOc1ccc(-n2c(C)cc(/C=N/NC(=O)C(N)=O)c2C)cc1`, the Potency entry was “inactive”.

As to `COc1ccc(NC(=O)CSCC(=O)NCCc2ccccn2)cc1`, the Potency result is “inactive”.

Turning to `C[C@H]1CN([C@@H](C)CO)S(=O)(=O)c2ccc(Br)cc2O[C@@H]1CN(C)Cc1ccccc1`, the Potency is 39.8 µM (active).

For `Cc1cc(F)ccc1S(=O)(=O)Nc1ccc2c(c1)CCCN2C(=O)c1cccs1`, the Potency was 39.8 µM (active).

As to `CCOC(=O)c1cc2c(=O)n3ccccc3nc2n(CC2CCCO2)/c1=N\C(=O)c1ccc(C(C)(C)C)cc1` (stereo not drawn), the Potency result was “inactive”.

In the case of `O=C(O)c1ccc(-c2ccc(/C=C3\NC(=O)N(Cc4ccc(Cl)cc4)C3=O)o2)cc1Cl`, the Potency entry was “inactive”.

With `O=C1CCC(=O)N1c1nc2n(n1)C(c1ccccc1)C=C(c1ccc(Br)cc1)N2` (stereo not drawn), the Potency entry is “inactive”.

Consider `CC(C)Cn1c(N)c(C(=O)NCC2CCCO2)c2nc3ccccc3nc21` (stereo not drawn), for which the Potency entry was “inactive”.

With `Cc1ccc(Cn2cccc(-c3nc4ccccc4s3)c2=O)cc1`, the Potency entry is “inactive”.

Regarding `CCOc1ccc(NC(S)=Nc2cccnc2)cc1`, the Potency entry is “inactive”.

Consider `COc1cccc(/C=N/NC(=O)NC2CCCCC2)c1O`, for which the Potency result is “inactive”.

In the case of `Nc1c(C(=O)Nc2ccccc2Br)sc2nc(-c3cccs3)ccc12`, the Potency result was “inactive”.

In the case of `COc1cc(CNC2CCCC2)cc(Cl)c1OCc1ccccc1F`, the Potency is 28.2 µM (active).

On to `CCN(CC)CCNS(=O)(=O)c1ccc2c3c(cccc13)C(=O)N2`, for which the Potency entry is “inactive”.

Consider `CC(C)CC1C(=O)N(Cc2cn(CCC3OCCO3)nn2)CCS(=O)(=O)N1Cc1ccc(-c2ccc(F)cc2)cc1` (stereo not drawn), for which the Potency was 35.5 µM (active).

In the case of `CC(Oc1ccccc1Cl)C(=O)N(Cc1cccs1)C1CCS(=O)(=O)C1` (stereo not drawn), the Potency entry was “inactive”.

As for `CC(=O)NCCc1nc2cc(NC(=O)c3cccs3)ccc2n1C`, the Potency result was “inactive”.

For `O=C(NCc1cccs1)c1cc(C2CC2)on1`, the Potency entry is “inactive”.

Regarding `COc1ccc(-c2nc3cnccn3c2NCc2ccccc2)cc1SC1CCCCC1`, the Potency result is “inactive”.

On to `Clc1ccc(/C=C/c2ncc3ccccn23)cc1`, for which the Potency result is “inactive”.

For the molecule `COc1cccc(C2C=C(c3ccc(OC)cc3OC)Nc3nnnn32)c1` (stereo not drawn), the Potency entry was “inactive”.

`Cc1nnc(N2CCCC(C(=O)NCCN(C)C)C2)c2nn(-c3ccccc3)c(C)c12` (stereo not drawn): the Potency was 44.7 µM (active).

Turning to `CNCCCOc1ccc(C)cc1OC`, the Potency entry was “inactive”.

With `COc1ccc(C2=CC(c3ccccc3Cl)n3nc(-c4ccc(C)cc4)nc3N2)cc1` (stereo not drawn), the Potency entry was “inactive”.

On to `Cc1cc(C)nc(N(C#N)Cc2ccc(Cl)cc2)n1`, for which the Potency entry was “inactive”.

On to `CCN(CC)c1ccc(/C=N/NC(=O)c2nnn(-c3nonc3N)c2-c2ccc(C)cc2)cc1`, for which the Potency result is “inactive”.

Take `COc1ccc(-n2cc(C(=O)c3ccccc3O)cn2)cc1`: the Potency result was “inactive”.

As to `CCCCNc1c(N)n(CCC)c(=O)[nH]c1=O`, the Potency result was “inactive”.

Turning to `CN(C)c1ccc(-c2cc3ccccc3c(=O)o2)cc1`, the Potency entry is “inactive”.

On to `Cc1ccc(C(=O)NC(=S)NCc2ccccc2)cc1Br`, for which the Potency result is “inactive”.

With `Cc1ccccc1NC(=O)c1nc(S(C)(=O)=O)ncc1Cl`, the Potency result is “inactive”.

Regarding `O=C(C[C@H]1C[C@H](C(=O)N2CCOCC2)[C@@]2(CCC3CCCC3)c3[nH]c4cc(-c5ccco5)ccc4c3CCN2C1=O)NCCN1CCOCC1`, the Potency was 35.5 µM (active).

Take `Cc1cccc(C)c1NC(=O)COC(=O)c1c2c(nc3ccccc13)/C(=C\c1ccc3c(c1)OCO3)CCC2`: the Potency entry is “inactive”.

As to `O=C(NCCc1ccc(Cl)cc1)c1ccc2c(c1)N(Cc1ccc(F)cc1Cl)C(=O)CS2`, the Potency is 14.1 µM (active).

For the molecule `COc1cccc2c3c(c(C)nc12)CCN3c1ccccc1`, the Potency result is “inactive”.

With `CN(C)c1nc(-c2ccccc2)c2cc(Cl)ccc2n1`, the Potency result is “inactive”.

In the case of `CCn1c(/C=C/c2c[nH]c3ccccc23)nc2ccccc2c1=O`, the Potency entry was “inactive”.

Consider `Cc1ccccc1OCC(=O)OCC(=O)c1ccc[nH]1`, for which the Potency entry is “inactive”.

For `COc1ccc(Cl)cc1NC(=O)CN(C)C1CCS(=O)(=O)C1` (stereo not drawn), the Potency entry was “inactive”.

As for `CC(=O)c1ccc(NC(=O)COC(=O)Cc2ccsc2)cc1`, the Potency entry is “inactive”.

Turning to `O=C(Nc1ccccc1)c1cc(S(=O)(=O)Nc2cccnc2)ccc1Cl`, the Potency entry was “inactive”.

Take `C=CCN=C(S)Nc1ccc(C(N)=O)cc1`: the Potency entry is “inactive”.

For the molecule `C1=C(c2ccccc2)Nc2ncnn2C1c1ccccc1` (stereo not drawn), the Potency result was “inactive”.

As for `CCOc1ccccc1NC(=O)C1CCC(CNc2c(N3CCCCC3)c(=O)c2=O)CC1` (stereo not drawn), the Potency entry was “inactive”.

Take `Cc1cc(O)nc(SCC(=O)Nc2ccnc3ccccc23)n1`: the Potency result was “inactive”.

Turning to `CN(C)CCCN=C(S)Nc1ccc(Oc2ccccc2)cc1`, the Potency entry is “inactive”.

For `COc1cc(C2NC(=O)NC(c3ccccc3)=C2C(C)=O)cc([N+](=O)[O-])c1O` (stereo not drawn), the Potency entry was “inactive”.

Consider `O=C(Cc1c(F)cccc1Cl)N(Cc1ccccc1)c1ccccn1`, for which the Potency entry was “inactive”.

Regarding `O=C(Nc1ccc2nc3n(c(=O)c2c1)CCCC3)c1cc([N+](=O)[O-])ccc1F`, the Potency was 22.4 µM (active).

Take `O=C(NCCCNC(=O)c1cnccn1)c1ccc(Br)cc1`: the Potency result is “inactive”.

For `CC1CN(C(S)=Nc2ccc(Cl)cc2)CC(C)O1` (stereo not drawn), the Potency result is “inactive”.

Turning to `Cc1nn(C)cc1N1C(=O)c2cccc3c(N)ccc(c23)C1=O`, the Potency entry was “inactive”.

As to `Oc1c(Cl)cc(Cl)cc1/C=N/NC(=S)NC1CC2C=CC1C2` (stereo not drawn), the Potency entry was “inactive”.

On to `Cc1c(O)ccc2c(CN(C)Cc3ccccc3)cc(=O)oc12`, for which the Potency entry is “inactive”.

Consider `O=C(Cc1cccs1)Nc1ccc(F)c(S(=O)(=O)N2CCOCC2)c1`, for which the Potency result was “inactive”.

As to `O=C(CC(=O)c1c(F)cccc1Cl)c1ccccc1O`, the Potency result was “inactive”.

In the case of `COc1ccc(C(=O)C(CCCCC(CN(C)C)C(=O)c2ccc(OC)cc2)CN(C)C)cc1` (stereo not drawn), the Potency is 31.6 µM (active).

As for `CC(=O)c1ccc2noc(-c3ccc(C)cc3)c2c1`, the Potency result is “inactive”.

`COc1ccc(CCNc2ccc(C(CC(N)=O)NC(=O)c3ccc(Br)cc3)cc2[N+](=O)[O-])cc1` (stereo not drawn): the Potency is 31.6 µM (active).

On to `CCc1nc2c(OCc3ccc(Cl)cc3Cl)cccn2c1N(C)C(C)=O`, for which the Potency is 31.6 µM (active).

On to `O=C(CCl)NN1C(=O)NC(c2ccccc2)(c2ccccc2)C1=O`, for which the Potency is 26.7 µM (active).

Values taken from ChEMBL document CHEMBL1201862, “PubChem BioAssay data set” (2004).
